Data: PubChem BioAssay AID1159580 (chemical genetic matrix, 2015)
About 2,000 (36%) of roughly 5,500 compounds were called active. Not shown: some 18% with an inconclusive outcome. Rule as the data show it: active = normalized growth mostly below about 0.91 (no sharp cut-off); inconclusive = no clear call, values can overlap the other calls; inactive = mostly above about 0.92. The list shows a part of the results.

Experiment: chemical genetic growth profiling, strain panel (AID 1159580);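 also: tested at 20 µM; growth read once vehicle control cultures reached saturation at 30 °C; 1 = growth at the plate median or of vehicle wells; lower values mean less growth of the strain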
Details: S. cerevisiae deletion strains, growth OD

Measured: normalized growth

CCN1CN=C(SCc2ccc(Br)cc2)NC1
inactive: locus YAL013W, strain DEP1, hits give low values 1.01 | locus YBR229C, strain ROT2, hits give low values 1.01 | locus YCL061C, strain MRC1, hits give low values 1.02 | locus YDL101C, strain DUN1, hits give low values 0.998 | locus YDL134C, strain PPH21, hits give low values 1.01 | locus YDR150W, strain NUM1, hits give low values 0.995 | locus YEL061C, strain CIN8, hits give low values 1.01 | locus YGR078C, strain PAC10, hits give low values 0.998 | locus YHR030C, strain SLT2, hits give low values 0.902 | locus YHR087W, strain rtc3, hits give low values 0.999 | locus YJL187C, strain SWE1, hits give low values 1.01 | locus YJR043C, strain POL32, hits give low values 0.988 | locus YJR075W, strain HOC1, hits give low values 0.98 | locus YKL190W, strain CNB1, hits give low values 1.02 | locus YLR039C, strain RIC1, hits give low values 0.982 | locus YLR058C, strain SHM2 (second series), hits give low values 1.02 | locus YLR085C, strain ARP6, hits give low values 1.02 | locus YLR262C, strain YPT6, hits give low values 0.953 | locus YML094W, strain GIM5, hits give low values 0.996 | locus YMR219W, strain ESC1, hits give low values 0.999 | locus YMR263W, strain SAP30, hits give low values 1.01 | locus YMR307W, strain GAS1, hits give low values 1.17 | locus YNL153C, strain GIM3, hits give low values 0.986 | locus YNL298W, strain CLA4 (second series), hits give low values 0.984 | locus YNL322C, strain KRE1, hits give low values 1.01 | locus YNR030W, strain Alg12, hits give low values 0.999 | locus YPL055C, strain LGE1, hits give low values 1.06 | locus YPL241C, strain CIN2, hits give low values 0.995 | locus YPR135W, strain CTF4, hits give low values 0.98
